The record followed here is PubChem BioAssay (EPA / NIEHS).

The structures appear in SMILES notation. Several values for one entry are separate records, joined by “and”; a condition that tells them apart may be missing. Equal entries are not always repeated. The source holds several records for some structures; these can differ, active in one and inactive in another. Activity calls are given as the source filed them. Rule for the calls: active = hit-call score of the fitted dose curve at least 0.9, where 1 is the maximum; inactive = score below 0.9.

In this test the target is Retinoic acid receptor alpha (Homo sapiens) (UniProt P10276). In words: ATG_DR5_RAR_CIS: Attagene CIS-FACTORIAL HepG2 Assay for human Retinoic Acid Receptor Alpha (RARE), DR5 submotif (AID 2282934).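 For AC50: reporter responds to endogenous RAR alpha beta and gamma in HepG2 not RARA alone.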 The following applies: HepG2 Attagene cis-factorial RARE DR5 reporter, mRNA; actives raise or lower the signal. As to the method: ATG_CIS is a cell-based, multiplexed-readout assay that uses HepG2, a human liver cell line, with measurements taken at 24 hours after chemical dosing in a 24-well plate.ATG_DR5_RAR_CIS is one of 52 assay component(s) measured or calculated from the ATG_CIS assay. It is designed to make measurements of mRNA induction, a form of inducible reporter, as detected with fluorescence intensity signals by Reverse transcription polymerase chain reaction (RT-PCR) and Capillary electrophoresis technology.Data from the assay component ATG_DR5_RAR_CIS was analyzed into 1 assay endpoint. This assay endpoint, ATG_DR5_CIS, was analyzed with bidirectional fitting relative to DMSO as the negative control and baseline of activity. Using a type of inducible reporter, measures of mRNA for gain or loss-of-signal activity can be used to understand the reporter gene at the transcription factor-level as they relate to the gene RARA and RARB and RARG. Furthermore, this assay endpoint can be referred to as a primary readout, because this assay has produced multiple assay endpoints where this one serves a reporter gene function. To generalize the intended target to other relatable targets, this assay endpoint is annotated to the nuclear receptor intended target family, where the subfamily is non-steroidal.
Sequence of Retinoic acid receptor alpha (Homo sapiens) (P10276 whole entry, looked up): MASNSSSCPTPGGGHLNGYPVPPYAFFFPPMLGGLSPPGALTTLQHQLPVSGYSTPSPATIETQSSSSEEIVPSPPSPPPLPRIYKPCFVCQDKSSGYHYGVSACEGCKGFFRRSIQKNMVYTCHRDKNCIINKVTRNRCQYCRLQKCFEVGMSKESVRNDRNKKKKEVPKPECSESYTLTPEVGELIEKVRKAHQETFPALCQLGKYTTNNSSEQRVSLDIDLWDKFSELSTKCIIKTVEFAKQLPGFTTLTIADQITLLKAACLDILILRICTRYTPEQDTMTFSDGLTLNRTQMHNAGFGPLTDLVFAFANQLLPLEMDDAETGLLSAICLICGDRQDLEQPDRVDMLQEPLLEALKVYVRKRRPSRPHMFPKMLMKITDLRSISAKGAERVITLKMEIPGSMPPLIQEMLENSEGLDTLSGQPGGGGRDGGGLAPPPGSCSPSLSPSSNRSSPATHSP
Human liver HepG2 cells are transiently transfected with multiple reporter transcription units (MRTUs) in 6-well plates using FuGene 6 reagent (Roche; 3 ml FuGene/1 mg DNA). The MRTU constructs are regulated by a cis-regulating element (promoter). […] A major difference between the CIS and TRANS system is that in CIS activities of endogenous TFs are measured, whereas the TRANS assay evaluates changes in activities of exogenous, chimeric NR-Gal4 proteins. […] At the end of 24 hour incubation, total RNA was isolated using TriZol reagent (Invitrogen). The isolated RNA is then reverse-transcribed using oligo(dT) primer and Mo-MLV reverse transcriptase (Invitrogen) with DNAse I (Ambion) treatment for 30 min. The one-tenth of the produced cDNA was amplified by PCR using Taq DNA polymerase (Invitrogen) and two reporter sequence-specific primers. The PCR products were fluorescently labeled by primer extension with 6-arboxyfluorescein (6-FAM) 5'-labeled reporter sequence-specific primer (2 min at 95 C, 20 s at 68 C and 10 min at 72 C) and these products were digested with 5U of HpaI (New England Biolabs) for 2h at 37 C. The fragments were purified using Qiaquick PCR columns (Qiagen), analyzed on an ABI 3130xL genetic analyzer (Applied Biosystems) with peak positions identified by using a set of X-rhodamine (ROX)-labeled MapMarker1000 molecular weight standards (BioVentures). The raw capillary electrophoresis data was processed using Attagraph software (Attagene).
As for `OCCC(F)(F)C(F)(F)C(F)(F)C(F)(F)C(F)(F)C(F)(F)F`, the call was inactive.

As for `Oc1cccc(O)c1`, the call was inactive.

`CCOC(=O)CC(O)(CC(=O)OCC)C(=O)OCC`: the compound was classed as inactive.

`c1ccc2c(c1)Cc1ccccc1-2`: the compound was classed as inactive.

As for `Cc1cc(CCN2CCN(c3nsc4ccccc34)CC2)cc2c1NC(=O)CC2(C)C`, the AC50 – broadly, the midpoint of the concentration-response curve, whichever way the signal moves – is 3.74 µM (active).

In the case of `Cc1cc(C)c(O)c(C)c1`, the AC50 is 100 µM (active).

On to `CC(C)(C)CC(C)(C)c1ccc(O)c(-n2nc3ccccc3n2)c1`, for which the compound was called inactive.

`CC(=O)CC(C)(C)O`: the compound was classed as inactive.

With `Nc1cccc2c(N)cccc12`, the call was inactive.

As for `NC(=O)N(O)[C@@H]1C=C[C@H](Oc2cccc(Oc3ccc(F)cc3)c2)C1`, the outcome was inactive.

Consider `CCCCOCCO`, for which the compound was classed as inactive.

With `CCCCC(CC)COC(=O)CCCCC(=O)OCc1ccccc1` (stereo unspecified), the call was inactive.

For `CCCCCCCCCCCCCCCS(=O)(=O)Oc1ccccc1`, the compound was called inactive.

On to `COc1cc(CCC(=O)CC(=O)CCc2ccc(O)c(OC)c2)ccc1O`, for which the call was inactive.

Regarding `O=[N+]([O-])c1ccc(O)cc1`, the outcome was inactive.

As to `OC1CCCCC1`, the call was inactive.

`CCCCCCCCC(=O)O`: the compound was classed as inactive.

On to `COCC(C)OCC(C)O` (stereo unspecified), for which the result was inactive.

With `CN1CCN(c2ccccc2/C=C2\SCCN(c3ccc(Cl)c(Cl)c3)C2=O)CC1`, the result was inactive.

Consider `CCCOC(=O)c1ccc(O)cc1`, for which the compound was called inactive and the AC50 is 25.2 µM (active).

As for `CCCOc1sc(C(=O)N2CCC(c3cc(CN)ccc3F)CC2)c(C)c1Br`, the result was inactive.

In the case of `ClC1=C(Cl)C(Cl)(Cl)C(Cl)=C1Cl`, the AC50 is 21.4 µM (active) and the compound was called inactive.

For the compound `CCCCC[C@H](O)CC(=O)CCc1ccc(O)c(OC)c1`, the call was inactive.

Turning to `CN(C)C=O`, the call was inactive.

`FC(F)(I)C(F)(F)C(F)(F)C(F)(F)C(F)(F)C(F)(F)I`: the result was inactive.

As for `CCN(CC)CCNc1ccc(CNC=O)c2sc3ccc(OC)cc3c(=O)c12`, the AC50 was 0.457 µM (active).

Take `NCC(F)(F)C(F)(F)C(F)(F)C(F)(F)C(F)(F)C(F)(F)C(F)(F)F`: the result was inactive.

Take `CC(=O)NC1(c2cccc(F)c2)CCN(CC[C@@]2(c3ccc(Cl)c(Cl)c3)CN(c3ccccc3)C(=O)CO2)CC1`: the AC50 is 62 µM (active).

Take `CC(C)CCCCCCOC(=O)CCCCC(=O)OCCCCCCC(C)C`: the outcome was inactive.

Take `O=C(O)Cc1cc(I)c(Oc2cc(I)c(O)c(I)c2)c(I)c1`: the AC50 is 41.1 µM (active) and 32.5 µM (active).

As to `Oc1cc2ccccc2c2ccccc12`, the compound was classed as inactive.

Consider `CCCCCCC(=O)O`, for which the call was inactive.

For the compound `c1ccc2c(c1)ccc1ccccc12`, the result was inactive.

For the compound `CC(O)C(=O)O` (stereo unspecified), the result was inactive.

With `Cc1oc(-c2ccccc2)nc1CCOc1ccc(C[C@H](Nc2ccccc2C(=O)c2ccccc2)C(=O)O)cc1`, the outcome was inactive.

As to `NC(=O)N1C(=O)C(C(=O)c2cc(Cl)cs2)c2cc(F)c(Cl)cc21` (stereo unspecified), the compound was called inactive.

Regarding `COC(=O)CCCCC(=O)OC`, the result was inactive.

As for `CC#C[C@]1(O)CC[C@H]2[C@@H]3CCC4=CC(=O)CCC4=C3[C@@H](c3ccc(N(C)C)cc3)C[C@@]21C`, the AC50 was 7.96 µM (active) and the call was inactive.
